Source: PubChem
RORg inh = qHTS for inhibitors of ROR gamma transcriptional activity; Potency, µM (series often up to 53.6 µM), without a hit: at the top dose activity change, negative = inhibition, usual class: inhibitors; 310,000 compounds, 5.4% hits; Nuclear receptor ROR-gamma (Mus musculus), P51450; Drosophila S2 Gal4-RORgamma UAS-luciferase reporter, 20 h; AID 2551, 2010; also: nearly all actives have a fitted effect of over 60% in size
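Using a luciferase readout, inhibitors were identified by reduced reporter activity in Drosophila cells coexpressing a copper-inducible Gal4–ROR gamma fusion and UAS-driven Photinus luciferase, incubated 20 hr after 700 uM copper sulfate.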
B2AR arrestin = qHTS assay of beta-arrestin-biased ligands of beta2-adrenergic receptor | AID 492947, 2010 | Potency, µM (top dose mostly 46.1 µM), without a hit: top-dose activation, actives largely listed as activators | beta-arrestin recruitment to beta2AR, cell-based reporter | Beta-2 adrenergic receptor (Homo sapiens), P07550 | 330,000 compounds, 0.02% hits;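 also: 0% = DMSO controls and full agonism = EC100 isoproterenol or metaproterenol; nearly all actives have a fitted effect of over 65% in size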
Target sequence (P07550 whole entry, looked up): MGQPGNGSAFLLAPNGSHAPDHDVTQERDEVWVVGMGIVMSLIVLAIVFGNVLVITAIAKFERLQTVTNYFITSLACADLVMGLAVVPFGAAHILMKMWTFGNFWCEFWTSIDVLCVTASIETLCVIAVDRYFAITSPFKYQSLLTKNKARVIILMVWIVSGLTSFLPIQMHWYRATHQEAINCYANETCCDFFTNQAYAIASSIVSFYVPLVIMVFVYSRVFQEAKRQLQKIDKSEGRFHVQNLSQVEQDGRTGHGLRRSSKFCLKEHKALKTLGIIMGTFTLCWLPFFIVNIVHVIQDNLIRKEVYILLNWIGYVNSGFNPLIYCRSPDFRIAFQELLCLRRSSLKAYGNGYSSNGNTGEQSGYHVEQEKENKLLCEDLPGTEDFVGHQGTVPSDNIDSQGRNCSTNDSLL
NPSR antag = qHTS Assay for Antagonists of the Neuropeptide S Receptor: cAMP Signal Transduction. CHO-NPSR cells, cAMP TR-FRET, antagonist mode. Potency, µM (top dose mostly 38.3 µM), for the others: at the top dose activity change, negative = inhibition, most hits filed as inhibitors. 220,000 compounds, 1% hits. Q6W5P4; also: nearly all actives have a fitted effect of over 50% in size
VP16 counter = VP16 counterscreen qHTS for inhibitors of ROR gamma transcriptional activity. 310,000 compounds, 3.5% hits. Potency, µM (series often up to 53.6 µM), without a hit: top-dose activity, negative = inhibition, most hits filed as inhibitors. Drosophila S2 Gal4-VP16 UAS-luciferase, luminescence, 20 h;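 also: Gal4-VP16 expression switched on by copper sulfate through the metallothionein promoter; nearly all actives have a fitted effect of over 50% in size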
* marks the source's active call; other numbers are inactive results; ? = inconclusive; nt = no result shown; [ ] = dose if it differs, or a comment. The list is not random: actives were taken first. Their share in the collection is about 5.7%. Calls follow the shape of the dose curve; as a rule, active = well fitted curve in the direction sought with a large enough effect; inconclusive = small, poorly fitted or top-dose-only effect, or another doubt; inactive = no such curve, though single readings can be large; an effect the other way counts as inactive or inconclusive. Unless noted, % is scaled to controls: 0 for no effect and ±100 for the full control effect; potency is read from the fitted curve at half-maximal effect.

SMILES	RORg inh	B2AR arrestin	NPSR antag	VP16 counter
CC(C)(C)OC(=O)[C@H](Cc1ccccc1)NC(=O)c1nc[nH]c1C(=O)N[C@@H](Cc1ccccc1)C(=O)OC(C)(C)C	7.94µM*	-0.4%	-44.6%	?
CCOC(=O)C/C(C)=N/NC(=O)C1CC1(c1ccccc1)c1ccccc1 (stereo not given)	10µM*	-0.6%	-6.3%[46.1 µM]	?
CC(C)(C)NC(=O)NC12CC3CC(CC(C3)C1)C2	-36.3%	-0.1%	-2.4%	1.5%
COc1cccc(/C=N/Nc2nc(Nc3ccccc3)nc(-n3nc(C)cc3C)n2)c1O	1.12µM*	?	2.51µM*	2.51µM*
N#Cc1c(Nc2ccccc2Cl)s[nH]c1=O	1.26µM*	9.0%	53.6%	3.16µM*
CCCc1cc(Nc2ccccc2OCC)n2ncnc2n1	11.2µM*	-0.4%	-8.2%[46.1 µM]	?
CC(C)C(=O)NC(c1ccco1)c1ccc2cccnc2c1O (stereo not given)	2.82µM*	?	-20.3%[46.1 µM]	5.01µM*
CN1/C(=C\C(=O)C(F)F)C(C)(C)c2ccccc21	21.8%	-0.2%	-7.6%[46.1 µM]	0.2%
Cc1cc(OC(F)F)ccc1NC(=O)Nc1ccc2c(c1)OCO2	-2.1%	3.8%	nt	-1.0%
O=C(CSC(=S)N1CCCCC1)Nc1nc(-c2ccccc2)c(-c2ccccc2)o1	5.62µM*	0.0%	-23.9%[46.1 µM]	?
CN(O)/C=N/C(=S)Nc1ccc(Cl)cc1Cl	17.8µM*	-0.1%	6.5%	0.7%
COc1ccc(S(=O)(=O)Nc2cc(C(C)C)c(O)cc2C)cc1	15.8µM*	-0.3%	-24.1%[46.1 µM]	?
Cc1c(Cl)cccc1NC(=S)NCCN1CCOCC1	?	-1.4%	10.7%	-10.1%
O=C1CC(c2ccc3c(c2)OCO3)c2cc(O)ccc2O1 (stereo not given)	-0.8%	nt	nt	-2.9%
COc1ccc(-n2c(=S)[nH]c3c(sc(=S)n3-c3ccccc3)c2=O)c(OC)c1	-21.2%	0.1%	2.8%	-4.3%
CCOC(=O)c1c(-c2ccc(C)o2)csc1NC(=S)NC(=O)c1cccs1	1.41µM*	-0.8%	-30.0%	2.51µM*
COC(=O)[C@@]12CCCCN1[C@H](c1ccc(-c3ccc4c(c3)OCO4)cc1)[C@H]1C(=O)N(C)C(=O)[C@H]12	nt	0.0%	nt	nt
O=C(N/N=C/c1cn(Cc2ccccc2)c2ccccc12)c1cccnc1	7.08µM*	2.4%	10.2%	8.91µM*
FC(F)Oc1ccc(NC(=S)NC23CC4CC(CC(C4)C2)C3)cc1	0.794µM*	0.1%	nt	7.08µM*
COC(=O)[C@H]1CC2(CC=C(C)C)C(=O)[C@@](CC=C(C)C)(C(=O)C(C(=O)c3ccccc3)=C2OC)C1(C)C (tested in a mixture with another compound)	27.8%	nt	nt	-13.4%
CCCN(CC1CC1)C(=S)NC(=O)c1ccc(S(=O)(=O)N2CCOCC2)cc1	0.355µM*	0.5%	-15.3%	0.891µM*
COc1ccc2c(CCNC(=O)Nc3ccccc3)c[nH]c2c1	?	-0.7%	24.0%	2.5%
O=[N+]([O-])c1ccc(-c2cn(-c3ccccc3F)c(=S)[nH]2)cc1	?	-0.4%	3.9%	-11.6%
Cc1ccc(S(=O)(=O)N(CC(=O)NCc2ccc(F)cc2)C(=O)N2CCN(C)CC2)cc1	nt	-0.1%	nt	nt
NS(=O)(=O)c1ccc(NC(=S)NCc2cccs2)cc1	3.2%	0.3%	0.2%	6.3%
SMILES	RORg inh	B2AR arrestin	NPSR antag	VP16 counter
COC(=O)[C@H](C)NC(=O)C/C=C\[C@@H](C)[C@@H](CO)OC	10.9%[10 µM]	nt	nt	-13.8%[10 µM]
Nc1cc(=O)[nH]c(SCC(=O)NCCC2=CCCCC2)n1	nt	-0.7%	nt	nt
Nc1ncn([C@H]2O[C@@H](CO)[C@@H](O)[C@@H]2O)c(=O)n1	27.5%[16.9 µM]	nt	nt	-13.2%[17 µM]
Cc1cccc(-c2nsc(SCC(=O)N3CCCC3)n2)c1	7.08µM*	-0.7%	-14.3%[46.1 µM]	?
COc1ccc2c(c1)oc(=O)c1cc(OC)ccc12	-0.5%	-0.6%	-13.3%	-16.4%
CCCCCC(=O)NC(=S)NNC(=O)CC	11.2µM*	-0.1%	-15.7%[46.1 µM]	-4.4%
Cc1ccc(C)c(N2CCN(C(=S)Nc3ccc4nc(N5CCOCC5)cc(C)c4c3)CC2)c1	5.62µM*	0.4%	-41.3%	?
Fc1ccc(NC(=S)NCc2cccs2)cc1	11.2µM*	-0.5%	7.5%	28.2µM*
N#Cc1c(Nc2ccccc2)s[nH]c1=O	?	-0.7%	-10.9%	11.2µM*
Cc1cc(Cl)ccc1Oc1ncc(-c2ccc(Cl)cc2)cn1	13.3%	0.0%	-18.5%[46.1 µM]	-2.7%
